Values without a mark were called inactive. Results filed as inconclusive are left out. The source made the active and inactive calls. Unless noted, calls come from the whole dose curve; as a rule, active = well fitted curve in the direction sought with a large enough effect in the repeat runs; inconclusive = weak or mixed curves; inactive = no such curve, though single readings can be large; an effect the other way counts as inactive or inconclusive.

The nature of assay [1]: qHTS assay for small molecules that induce genotoxicity in human embryonic kidney cells expressing luciferase-tagged ATAD5 (AID 651632). Note: nearly all actives have a fitted effect of over 15% in size. Put shortly: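 Increased luciferase signal from ATAD5-tagged reporter cells indicates DNA-damage-driven ATAD5 induction. HEK293T cells are treated for 16 hr at 37C before detection with Amplite.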
Assay [2] in a line: qHTS assay for small molecule agonists of the p53 signaling pathway - cell viability (AID 651633; calls by dose curve;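 note: p53RE-bla HCT reporter cells with a stable beta-lactamase p53 reporter; series mostly up to about 83 µM; nearly all actives have a fitted effect of over 30% in size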). Put shortly: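 p53RE-bla cells, seeded at 4,000 per well and rested 5 h at 37 C/5% CO2, received compounds in DMSO for 16 h at 37 C. CellTiter-Glo was then added, and luminescence was read after 30 min at room temperature to gauge cytotoxicity.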
In general terms: qHTS replaces the single test concentration by a dilution series.

A short description of assay [3]: qHTS assay for small molecules that induce genotoxicity in human embryonic kidney cells expressing luciferase-tagged ATAD5 - cell viability (AID 651634; calls by dose curve; note: nearly all actives have a fitted effect of over 25% in size; note: potency is the fitted concentration of half-maximal effect). In outline: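 Cytotoxicity counterscreen in HEK293T cells bearing an ATAD5-luciferase reporter: live-cell protease activity measured by CellTiter-Fluor fluorescence after 15.5 hr compound exposure.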
A short description of assay [4]: qHTS assay for small molecule disruptors of the mitochondrial membrane potential - cell viability (AID 720634; calls by dose curve;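 note: human HepG2 liver cancer cells; series mostly up to about 83 µM; nearly all actives have a fitted effect of over 20% in size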). Put shortly: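 After overnight attachment at 37 C, HepG2 cells received compound or DMSO vehicle for 1 hr. Viability is then taken from ATP-driven luminescence following a 30 min room-temperature CellTiter-Glo step.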
The nature of assay [5]: qHTS assay for small molecule disruptors of the mitochondrial membrane potential (AID 720635). Put shortly:
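HepG2 cells (2,000/well) attached overnight at 37C, then took compound for 1 hr at 37C, 5% CO2. Mito-MPS dye was added for 30 min; fluorescence was read at 490/535 nm (monomers) and 540/590 nm (aggregates).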

Assay [6] in a line: qHTS assay to test for compound auto fluorescence at 590 nm (red) in HepG2 cells (AID 720674). Put shortly: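 Intrinsic compound fluorescence in the red window (Ex/Em 540/590 nm) is measured in attached HepG2 cells exposed for 1 hr, DMSO vehicle as baseline, benchmarked to Rose Bengal sodium.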
Assay [7] in a line: qHTS assay to test for compound auto fluorescence at 460 nm (blue) in HEK293 cells (AID 720678). In outline: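 HEK293 cells (2,000 per well, medium with 10% dialyzed FBS) attached for 4-5 hr at 37C, then received compound and stood overnight at 37C, 5% CO2. Blue fluorescence was read at Ex/Em 405/460 nm and expressed relative to triamterene.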
Assay [8] is described as follows: qHTS assay to test for compound auto fluorescence at 590 nm (red) in HEK293 cells (AID 720679). In outline: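 HEK293 cells (2,000/well, medium with 10% dialyzed FBS) attached for 4-5 hr at 37C, received 23 nL compound and were incubated overnight at 37C, 5% CO2. Red fluorescence was then read at 540/590nm Ex/Em, referenced to Rose Bengal sodium.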
Assay [9] in a line: qHTS assay to test for compound auto fluorescence at 535 nm (green) in HepG2 cells (AID 720675).
% is set by controls: 0 for no effect and ±100 for the full control effect.

On to `O=S(=O)(O)c1cccc2ccccc12`, for which the Potency result in [1], in assay [2], in assay [3] and in [5] was “inactive” in each case. The molecule was classed as inactive in assay [4], in assay [6], in assay [7] and in [8].

For the molecule `CCCCOC(=O)CCC(C)=O`, the Potency entry in [1], in assay [2], in assay [3] and in assay [5] was “inactive” each time. In addition, the outcome in [4], in assay [6], in assay [7] and in assay [8] was inactive.

For `O=C(CO)[C@@H](O)[C@H](O)[C@H](O)CO`, the Potency result in assay [1], in assay [2], in assay [3] and in assay [5] was “inactive” throughout. Also, the result in assay [4], in assay [6], in assay [7] and in assay [8] was inactive.

As for `C1CCC2(CCCCO2)OC1`, the Potency entry in assay [1], in assay [2], in assay [3] and in assay [5] was “inactive” each time. Besides, the result in assay [4], in [6], in assay [9], in assay [7] and in assay [8] was inactive.

Regarding `CCOC(=O)c1cnc2c(cnn2CC)c1NN=C(C)C`, the Potency result in assay [1], in assay [2] and in assay [3] was “inactive” in each case. For the same molecule, the call in assay [4], in [6], in [9] and in assay [7] was inactive.

For `CCC(C)(CCCC(C)C)OC(C)=O` (configuration not stated), the Potency entry in assay [1], in assay [2], in assay [3] and in assay [5] was “inactive” each time. For the same molecule, the result in assay [4], in assay [6], in [9] and in [7] was inactive.

Take `CN(C)[C@@H]1C(=O)C(C(=O)NCN2CCCC2)=C(O)[C@@]2(O)C(=O)C3=C(O)c4c(O)cccc4[C@@](C)(O)C3C[C@@H]12` (some centres not stated): the Potency entry in [1], in assay [2], in assay [3] and in assay [5] was “inactive” in each case. Further, the call in assay [4], in assay [6], in assay [9], in assay [7] and in [8] was inactive.

On to `COc1ccnc(CS(=O)c2nc3cc(OC(F)F)ccc3[nH]2)c1OC` (configuration not stated), for which the Potency entry in assay [1], in [2], in assay [3] and in assay [5] was “inactive” each time. For the same molecule, the call in assay [4], in assay [6], in assay [7] and in [8] was inactive.

With `[O-][n+]1cccc(CO)c1`, the Potency result in assay [1], in assay [2], in [3] and in assay [5] was “inactive” in each case. In addition, the outcome in assay [4], in assay [6], in [7] and in assay [8] was inactive.

On to `CCC1C(=O)OCC1Cc1cncn1C` (configuration not stated), for which the Potency entry in assay [1], in assay [2], in assay [3] and in assay [5] was “inactive” in each case. The call in assay [4], in assay [6] and in assay [7] was inactive.

For `CCCCc1nc(Cl)c(CO)n1Cc1ccc(-c2ccccc2-c2nn[nH]n2)cc1`, the Potency result in assay [1], in [2] and in [3] was “inactive” in each case. Moreover, the molecule was classed as inactive in assay [4], in assay [6], in assay [9], in assay [7] and in assay [8].

As to `c1ccc(Cc2ccccc2)cc1`, the Potency entry in [1], in [2] and in [3] was “inactive” in each case. For the same molecule, the call in assay [4], in [6], in assay [9], in [7] and in [8] was inactive.

As for `C[N+]12CCC(CC1)C(OC(=O)C(O)(c1ccccc1)c1ccccc1)C2` (configuration not stated), the Potency entry in assay [1], in assay [2], in assay [3] and in assay [5] was “inactive” each time. For the same molecule, the fluorescence, relative to Rose Bengal in assay [6] is 0.0225% [at 18.6 µM]. Also, in [9], the fluorescence, % of fluorescein control was -0.0019% [at 18.6 µM]. Besides, in [7], the fluorescence, % of triamterene was 0.0716% [at 18.6 µM]. Moreover, the fluorescence, % of fluorescent control in assay [8] is -0.175% [at 18.6 µM].

With `CC(=O)Nc1ccc(OCC(O)CNC(C)C)cc1` (configuration not stated), the Potency entry in assay [1], in assay [2] and in [3] was “inactive” throughout. For the same molecule, the call in assay [4], in [6], in assay [9], in assay [7] and in [8] was inactive.

Take `CC(C)CC(C)(N)C#N` (configuration not stated): the Potency result in assay [1], in assay [2] and in [3] was “inactive” each time. Further, the result in [4], in assay [6], in assay [9], in assay [7] and in [8] was inactive.

For `Cc1ncc([C@@H](CCCCCCc2ccc3c(n2)NCCC3)CC(=O)O)cn1`, the Potency result in [1] and in [2] was “inactive” each time. In [3], the Potency was 27.3 nM (active). Further, the molecule was classed as inactive in assay [4], in assay [6], in [9], in assay [7] and in assay [8].

With `CCOc1ccc2nc(S(N)(=O)=O)sc2c1`, the Potency result in assay [1], in assay [2] and in assay [3] was “inactive” in each case. For the same molecule, the result in assay [4], in assay [6], in assay [9], in [7] and in assay [8] was inactive.

Turning to `CC[N+](CC)(CC(=O)Nc1c(C)cccc1C)Cc1ccccc1` (tested in a mixture with another compound), the Potency entry in assay [1], in [2] and in assay [3] was “inactive” throughout. Also, the call in assay [4], in [6], in assay [9], in [7] and in assay [8] was inactive.

As for `C=CCCCCCCCCC(=O)OCC`, the Potency result in [1], in [2] and in assay [3] was “inactive” throughout. In addition, the call in [4], in assay [6], in assay [9], in assay [7] and in assay [8] was inactive.

As to `CCCCCCCCCCOc1cc2c(=O)c(C(=O)OCC)c[nH]c2cc1OCC`, the Potency entry in [1], in assay [2] and in assay [3] was “inactive” in each case. In addition, the molecule was called inactive in [4], in assay [6], in assay [9], in assay [7] and in assay [8].

Regarding `CCCOC(=O)CC`, the Potency result in assay [1], in assay [2] and in assay [3] was “inactive” in each case. Besides, the result in assay [4], in assay [6], in assay [9], in [7] and in assay [8] was inactive.

Take `CO[C@@]1(NC(=O)C(C(=O)O)c2ccc(O)cc2)C(=O)N2C(C(=O)O)=C(CSc3nnnn3C)CO[C@@H]21` (some centres not stated): the Potency entry in assay [1], in assay [2] and in assay [3] was “inactive” throughout. The molecule was called inactive in [4]. Moreover, the fluorescence, relative to Rose Bengal in assay [6] was 0.111% [at 18.6 µM]. For the same molecule, the fluorescence, % of fluorescein control in [9] is -0.0745% [at 18.6 µM]. Also, in assay [7], the fluorescence, % of triamterene was 0.184% [at 18.6 µM]. In assay [8], the fluorescence, % of fluorescent control was 0.0051% [at 18.6 µM].

For the molecule `CCO[Si](OCC)(OCC)c1ccccc1`, the Potency entry in assay [1], in assay [2] and in [3] was “inactive” each time. Besides, the outcome in [4], in [6], in [9], in assay [7] and in assay [8] was inactive.

Take `CCN(Cc1ccccc1)c1ccccc1`: the Potency result in assay [1], in [2] and in assay [3] was “inactive” in each case. Further, the result in assay [4], in assay [6], in assay [9], in [7] and in assay [8] was inactive.

These data come from PubChem BioAssay (Tox21).
